Inconclusive results are not listed. Activity calls are given as the source filed them. Calls come from the whole dose curve; as a rule, active = well fitted curve in the direction sought with a large enough effect; inconclusive = small, poorly fitted or top-dose-only effect, or another doubt; inactive = no such curve, though single readings can be large; an effect the other way counts as inactive or inconclusive.
What was measured:
CRL-7250 = normal cell line; experiment: Cytotoxic Profiling of Annotated Libraries Using Quantitative High-Throughput Screening (AID 1296008); conditions: Five cell lines viability, CellTiter-Glo ATP luminescence, 48-72 h; max response: hits give low values; note: nearly all actives have a fitted effect of over 60% in size; for max response: % is set by controls: 0 for no effect and ±100 for the full control effect
Procedure, shortened: (§1)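 Cytotoxicity was measured as CellTiter-Glo ATP luminescence, read after 10 min at room temperature. Compound treatment of the cells lasted 48 or 72 hr at 37 degrees Celsius in a qHTS format.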

HEK293 = experiment: as above; conditions: Five cell lines viability, CellTiter-Glo ATP luminescence, 48-72 h; max response: hits give low values
Procedure, shortened: as §1

HaCat = experiment: as above; conditions: Five cell lines viability, CellTiter-Glo ATP luminescence, 48-72 h; max response: hits give low values
Procedure, shortened: as §1

KB-3-1 = experiment: as above; conditions: Five cell lines viability, CellTiter-Glo ATP luminescence, 48-72 h; max response: hits give low values
Procedure, shortened: as §1

NIH3T3 [1] = experiment: as above; conditions: Five cell lines viability, CellTiter-Glo ATP luminescence, 48-72 h; max response: hits give low values
Procedure, shortened: as §1

NIH3T3 [2] = experiment: qHTS assay to identify novel small-molecules to repurpose for Merkel cell carcinoma treatment (AID 1296009); conditions: MCC and control cell lines, CellTiter-Glo viability, 72 h; at 44.8 µM (top of the series) unless noted; note: nearly all actives have a fitted effect of over 60% in size
Procedure, shortened: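 After compound transfer in DMSO, plates were kept 72 hr at 37 degree celsius. Luminescent ATP signal from CellTiter-Glo served as viability measure, normalized against DMSO and no-cell controls.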

C33A = experiment: Primary qHTS to identify gynecologic anti-cancer compounds using libraries of approved drugs and bioactive compounds (AID 1345084); conditions: Gynecologic cancer cell panel viability, ATPlite luminescence, 48 h; series mostly up to 57.5 µM; note: % is set by controls: 0 for no effect and ±100 for the full control effect; nearly all actives have a fitted effect of over 55% in size
Procedure, shortened: (§2)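 Measured: luminescence after ATPlite addition (15 min, RT). Exposure: 48 h, 37 C, 5% CO2.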

CAOV3 = experiment: as above; conditions: Gynecologic cancer cell panel viability, ATPlite luminescence, 48 h; series mostly up to 57.5 µM
Procedure, shortened: as §2

CASKI = experiment: as above; conditions: Gynecologic cancer cell panel viability, ATPlite luminescence, 48 h; series mostly up to 57.5 µM
Procedure, shortened: as §2

Es-2 = experiment: as above; conditions: Gynecologic cancer cell panel viability, ATPlite luminescence, 48 h; series mostly up to 57.5 µM
Procedure, shortened: as §2

HeLa = experiment: as above; conditions: Gynecologic cancer cell panel viability, ATPlite luminescence, 48 h; series mostly up to 57.5 µM
Procedure, shortened: as §2

Hek293T = experiment: as above; conditions: Gynecologic cancer cell panel viability, ATPlite luminescence, 48 h, control line for the selectivity index; series mostly up to 57.5 µM
Procedure, shortened: as §2

JEG-3 = experiment: as above; conditions: Gynecologic cancer cell panel viability, ATPlite luminescence, 48 h; series mostly up to 57.5 µM
Procedure, shortened: as §2

COc1cccc(OC)c1-c1nc(C(=O)N[C@@H](CC(C)C)C(=O)O)cn1-c1ccnc2cc(Cl)ccc12
inactive: outcome (CRL-7250) | max response (HEK293) -12.4% | max response (HaCat) 3.78% | outcome (KB-3-1) | outcome (NIH3T3 [1]) | outcome (NIH3T3 [2]) | Potency (C33A) | Potency (CAOV3) | outcome (CASKI) | Potency (Es-2) | Potency (HeLa) | Potency (Hek293T) | Potency (JEG-3)

C=C1CC[C@]2(C(=O)O[C@@H]3O[C@H](CO)[C@@H](O)[C@H](O)[C@H]3O)CC[C@]3(C)C(=CCC4[C@@]5(C)C[C@H](O)[C@@H](O[C@@H]6O[C@H](C(=O)O)[C@@H](O)[C@H](O)[C@H]6O)[C@](C)(C=O)C5CC[C@]43C)C2C1 (stereo partly specified)
inactive: max response (CRL-7250) 4.09% | max response (HEK293) -16.5% | max response (HaCat) -21.8% | max response (KB-3-1) 9.97% | outcome (NIH3T3 [1]) | outcome (NIH3T3 [2]) inactive [at 9.27 µM] | activity change, negative = cytotoxicity (C33A) 1.71% [at 11.6 µM] | activity change, negative = cytotoxicity (CAOV3) -2.86% [at 11.6 µM] | activity change, negative = cytotoxicity (CASKI) -3.95% [at 11.6 µM] | activity change, negative = cytotoxicity (Es-2) 1.14% [at 11.6 µM] | activity change, negative = cytotoxicity (HeLa) 4.56% [at 11.6 µM] | activity change, negative = cytotoxicity (Hek293T) 2.33% [at 11.6 µM] | activity change, negative = cytotoxicity (JEG-3) -0.564% [at 11.6 µM]

CN1CCc2cc(Cl)c(O)cc2[C@@H](c2cccc3c2OCC3)C1
inactive: outcome (CRL-7250) | max response (HEK293) -11.4% | max response (HaCat) -1.65% | max response (KB-3-1) -4.72% | outcome (NIH3T3 [1]) | outcome (NIH3T3 [2]) | Potency (C33A) | Potency (CAOV3) | outcome (CASKI) | Potency (Es-2) | Potency (HeLa) | Potency (Hek293T) | Potency (JEG-3)

COC(=O)C[C@@H]1C(C(=O)O)=CO[C@@H](O[C@@H]2O[C@H](CO)[C@@H](O)[C@H](O)[C@H]2O)/C1=C\COC(=O)/C=C/c1ccc(O)c(OC)c1
inactive: max response (CRL-7250) 2.29% | max response (HEK293) -2.42% | max response (HaCat) -1.38% | outcome (KB-3-1) | outcome (NIH3T3 [1]) | outcome (NIH3T3 [2]) inactive [at 17.4 µM] | Potency (C33A) | Potency (CAOV3) | outcome (CASKI) | Potency (Es-2) | Potency (HeLa) | Potency (Hek293T) | Potency (JEG-3)

C=C1C(OC(C)=O)CCC2(C)CCC(C(C)(C)O)CC12 (stereo unspecified)
inactive: max response (CRL-7250) -5.46% | max response (HEK293) -1.52% | max response (HaCat) -5.19% | max response (KB-3-1) 1.41% | outcome (NIH3T3 [1]) | outcome (NIH3T3 [2]) | Potency (C33A) | Potency (CAOV3) | outcome (CASKI) | Potency (Es-2) | Potency (HeLa) | Potency (Hek293T) | Potency (JEG-3)

O=C(Nc1cc(-c2ccccc2)nn1-c1ccccc1)c1ccc([N+](=O)[O-])cc1
inactive: max response (CRL-7250) -6.57% | max response (HEK293) -12.1% | max response (HaCat) 1.9% | max response (KB-3-1) -7.82% | outcome (NIH3T3 [1]) | outcome (NIH3T3 [2]) | Potency (C33A) | Potency (CAOV3) | outcome (CASKI) | Potency (Es-2) | Potency (HeLa) | Potency (Hek293T) | Potency (JEG-3)

O=C(OCc1ccccc1O[C@@H]1O[C@H](CO)[C@@H](O)[C@H](O)[C@H]1O)C1(O)C=CCCC1O (stereo partly specified)
inactive: max response (CRL-7250) 3.78% | max response (HEK293) 2.2% | max response (HaCat) -2.8% | max response (KB-3-1) 5.3% | outcome (NIH3T3 [1]) | outcome (NIH3T3 [2]) inactive [at 17.4 µM] | Potency (C33A) | Potency (CAOV3) | outcome (CASKI) | Potency (Es-2) | Potency (HeLa) | Potency (Hek293T) | Potency (JEG-3)

CN(C)CC(c1ccc(O)cc1)C1(O)CCCCC1 (stereo unspecified)
inactive: max response (CRL-7250) 2.79% | max response (HEK293) 2.78% | max response (HaCat) -0.565% | outcome (KB-3-1) | outcome (NIH3T3 [1]) | outcome (NIH3T3 [2]) | Potency (C33A) | Potency (CAOV3) | outcome (CASKI) | Potency (Es-2) | Potency (HeLa) | Potency (Hek293T) | Potency (JEG-3)

CC(C)=CCC(O)[C@](C)(O)C1[C@H](O)C[C@@]2(C)C3CC=C4C(C[C@H](O)[C@@H](O[C@@H]5O[C@H](CO)[C@@H](O)[C@H](O)[C@H]5O)C4(C)C)[C@]3(C)C(=O)C[C@]12C (stereo partly specified)
inactive: max response (CRL-7250) 4.58% | max response (HEK293) -6.78% | max response (HaCat) -8.01% | outcome (KB-3-1) | outcome (NIH3T3 [1]) | outcome (NIH3T3 [2]) inactive [at 17.4 µM] | Potency (C33A) | Potency (CAOV3) | outcome (CASKI) | Potency (Es-2) | Potency (HeLa) | Potency (Hek293T) | Potency (JEG-3)

COc1c2c(c(C)c3c1C(=O)OC3)OC1(C)CC(O)C34OC(OC)(CCC3(C)C1C2)OC4(C)CO (stereo unspecified)
inactive: outcome (CRL-7250) | max response (HEK293) -8.39% | max response (HaCat) 2.59% | outcome (KB-3-1) | outcome (NIH3T3 [1]) | outcome (NIH3T3 [2]) inactive [at 17.4 µM] | Potency (C33A) | Potency (CAOV3) | outcome (CASKI) | Potency (Es-2) | Potency (HeLa) | Potency (Hek293T) | Potency (JEG-3)

Cn1cc(Nc2cnccc2C(=O)O)c2cccnc21
inactive: max response (CRL-7250) 1.11% | max response (HEK293) -5.52% | max response (HaCat) 4.86% | outcome (KB-3-1) | outcome (NIH3T3 [1]) | outcome (NIH3T3 [2]) | Potency (C33A) | Potency (CAOV3) | outcome (CASKI) | Potency (Es-2) | Potency (HeLa) | Potency (Hek293T) | Potency (JEG-3)

C=CC1(C)C=C2CC[C@H]3[C@@](C)(C(=O)O)CCC[C@]3(C)C2CC1 (stereo partly specified)
inactive: max response (CRL-7250) -9.61% | max response (HEK293) 2.61% | max response (HaCat) 3.4% | max response (KB-3-1) 5.04% | outcome (NIH3T3 [1]) | outcome (NIH3T3 [2]) | Potency (C33A) | Potency (CAOV3) | outcome (CASKI) | Potency (Es-2) | Potency (HeLa) | Potency (Hek293T) | Potency (JEG-3)

From PubChem BioAssay (NCATS)
